Rpn11 block – blocks the human proteasome subunit Rpn11 | human 26S proteasome, Ub4-pepOG fluorescence polarization; 20S core pre-blocked with epoxomicin | inhibition, % at 20 µM | actives 0.59% (n = 360,000) | AID 588493;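 active = inhibition at 20 µM, scaled to each plate's controls, above about 33%, limit read from the data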
NR3A LBD binder – modulators (binders) of human NR3A ligand-binding domain. NR3A LBD differential scanning fluorimetry, Tm shift; 0% = protein alone, 100% = glycine-bound protein. Tm shift relative to glycine control, % at 25 µM. actives 2.5% (n = 340,000);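 active = melting temperature shift of at least 10% of the positive control shift, at one fixed dose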
dFosB act-1 – mouse delta FosB homodimer activation. P13346. purified delta FosB, TAMRA-CDK5 oligo fluorescence polarization; percent of positive-control signal above neutral wells. activation, % at 25 µM. actives 0.99% (n = 340,000). AID 493131;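 active = mean activation above about 17%, with every replicate also reaching it, limit read from the data, passing the limit was not always enough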
Target sequence (P13346 whole entry, looked up): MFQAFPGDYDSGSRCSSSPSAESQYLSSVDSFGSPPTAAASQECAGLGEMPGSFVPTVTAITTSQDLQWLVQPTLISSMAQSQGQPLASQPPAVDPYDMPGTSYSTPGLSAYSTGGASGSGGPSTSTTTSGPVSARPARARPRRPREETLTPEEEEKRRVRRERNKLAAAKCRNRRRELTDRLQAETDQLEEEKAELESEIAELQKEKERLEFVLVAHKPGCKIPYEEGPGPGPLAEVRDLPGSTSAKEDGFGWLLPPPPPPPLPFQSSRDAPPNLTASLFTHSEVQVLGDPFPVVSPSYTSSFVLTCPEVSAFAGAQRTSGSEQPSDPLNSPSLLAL
ZTA counter – ZTA (EBV) inhibition in EBNA-1 counter-screen | P03206 | ZTA-DNA binding, fluorescence polarization | inhibition, % at 11 µM | actives 0.15% (n = 320,000) | AID 2234; in the data active = inhibition above about 33%
TPT1 inh – C. albicans TPT1 enzyme inhibition | recombinant caTPT1, FP RNA substrate dephosphorylation | inhibition, % at 5 µM | actives 0.81% (n = 300,000);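 active = inhibition above the mean of all tested compounds plus 3 SD, set per screening campaign, cut at about 24% in these data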;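 note: plate controls were DMSO alone for no effect and ferristatin control at 100 nM for full effect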
EBNA-1 inh – blocks EBNA-1 binding to DNA | EBNA-1 DNA binding, fluorescence polarization | AID 1950 | inhibition, % at 14.8 µM | actives 0.34% (n = 300,000); in the data active = inhibition above about 28%
dFosB act-2 – enhances mouse delta FosB homodimer binding to DNA; shares compounds with dFosB act-1; purified delta FosB, TAMRA-CDK5 oligo fluorescence polarization; normalised: neutral wells 0, positive control 100; activation, % at 24.9 µM; 2,400 tested, under 10 active; AID 588690;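 active = highest replicate activation at or above 34% and every replicate reaching that threshold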;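 note: higher polarization means more probe DNA bound by delta FosB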
* marks the source's active call; other numbers are inactive results; ? = inconclusive; . = no result given. Shown are actives, neighbours in structure and some others; about 4.5% of the full set was active somewhere.

SMILES | Rpn11 block | NR3A LBD binder | dFosB act-1 | ZTA counter | TPT1 inh | EBNA-1 inh | dFosB act-2
CCOC(=O)c1c(CSC(=N)N)n(-c2ccccc2)c2cc(Br)c(OC(C)=O)cc12 | 0 | -4 | 30* | 2 | 0 | 10 | ?
Cc1cccc(NC(=O)Cn2nnc(C(=O)Nc3ccc(F)c(Cl)c3)c2N)c1 | -1 | 3 | 90* | -18 | 0 | -10 | 1
O=C(COc1ncnc2ccccc12)Nc1cc(S(=O)(=O)N2CCOCC2)ccc1Cl | -5 | -2 | 46* | 3 | 1 | 10 | 2
Cc1cc(Nc2ccc3c(c2)OCCO3)c2cc(Cl)ccc2n1 | -22 | -1 | 29* | 4 | 1 | -13 | -8
COc1ccc(NC(=O)Cn2nnc(C(=O)NCc3cccs3)c2N)cc1 | 4 | 0 | 14 | 6 | 0 | 7 | .
COc1ccccc1-c1oc2ccccc2c1C#CC1(N)CCCCC1 | 20 | -10 | 24* | 1 | . | . | -1
COc1ccc(NS(=O)(=O)c2cc(NC(=O)c3cc(=O)c4ccccc4o3)ccc2OC)cc1 | 3 | 1 | 48* | -28 | -2 | 13 | 6
COc1cc2ccccc2cc1C(=O)N(CCN(C)C)c1nc2ccc(C)cc2s1 | -1 | -4 | 40* | -8 | -1 | -9 | 2
COc1ccc(/C=N/NC(=O)C2c3ccccc3-c3ccccc32)cc1 | -4 | -3 | 22* | 4 | -1 | 3 | 0
COc1ccc(N2C(N)=NC(N)=NC23CCCC3)cc1 | -4 | 1 | 0 | 8 | -1 | -3 | .
O=C(CSc1nnc(-c2ccccc2)o1)N1CCCCC1 | 0 | 0 | 4 | 11 | 0 | 1 | .
COc1ccccc1-c1oc2ccccc2c1C#CC1(O)CCCCC1 | 1 | -18 | 0 | . | . | . | .
Cc1ccc2c(CSc3nnc4ccccn34)cc(=O)oc2c1C | -3 | 1 | -6 | 2 | 4 | -12 | .
O=C(OCC(=O)N1CCOCC1)c1ccc(Br)cc1 | -4 | -1 | 1 | 14 | 0 | 15 | .
CCc1nc2ccc(C(=O)NCCC(C)C)cn2c1N(CC)CCOC | 5 | . | . | . | . | . | .
CN(C)c1cccc(-c2cc(Nc3ccc(C(C)(C)C)cc3)ncn2)c1 | -1 | . | . | . | . | . | .
CCOc1ccc(N(CC(=O)NCC2CCCO2)C(=O)CCC(=O)Nc2ccccn2)cc1 (stereo unspecified) | 1 | 4 | -5 | -2 | -5 | 3 | .
O=C(/C=C/c1ccc(Cl)cc1Cl)c1nc2ccccc2[nH]1 | -6 | -4 | 40* | -5 | 1 | -12 | 6
O=C(Nc1ccccc1)Nc1snnc1C(=O)Nc1cccc(O)c1 | -5 | 24* | 57* | . | . | . | 1
O=C(NCCc1nc2ccccc2[nH]1)/C(=C/c1ccc(F)cc1)NC(=O)c1ccco1 | 8 | 0 | -1 | 6 | 3 | 0 | .
Cc1ccc(NC(=O)c2c(C(=O)Nc3ccccc3)sc3nc(C)cc(=O)n23)cc1 | 1 | -2 | 32* | -12 | -3 | -13 | -3
CCCN(CC(=O)Nc1ccc(C(N)=O)cc1)CC(=O)Nc1cc(Cl)ccc1Cl | 9 | -15 | -7 | 1 | 5 | 23 | .
O=C(Nc1ccccc1Cl)c1cccs1 | -2 | 1 | 4 | -6 | -6 | 0 | .
CCn1c(=O)c(C(=O)Nc2ncccc2O)c(O)c2ccccc21 | -2 | 0 | 26* | 0 | 1 | 10 | -1
N#C/C(=C(/O)COC(=O)c1ccc2c(c1)OCCO2)c1nc2ccccc2[nH]1 | 20 | -3 | 39* | 9 | 17 | 9 | 2
CCCCN(CCCNC(=O)Cn1nc(CC)n2c(cc3sc(C)cc32)c1=O)Cc1ccccc1 | -2 | -1 | 35* | -15 | -3 | -8 | 1
Cc1[nH]c2ccccc2c1N=Nc1cc(C(=O)O)cc(C(=O)O)c1 | -2 | 0 | 4 | -6 | 1 | -7 | .

Screening results deposited in PubChem BioAssay by several laboratories.
